Bioassay records as filed in PubChem BioAssay.
TexasRed fluor – Total Fluorescence Counterscreen for Inhibitors of the Interaction of Thyroid Hormone Receptor and Steroid Receptor Coregulator 2. TRb/SRC2 Texas Red total fluorescence interference. Potency, µM (titrated, usually from 106 µM), for inactives: top-dose fluorescence change, negative = quenching. 0.29% of 280,000 active; active means well fitted curve in either direction with a large enough effect; inconclusive means small, poorly fitted or top-dose-only effect; further: potency means the concentration at half of the fitted maximal effect
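Human TRβ ligand-binding domain (0.6 uM) and Texas Red SRC2 peptide (20 nM) in Tris buffer with 1 uM T3 and 5% DMSO were incubated with pinned compound for 5 hr at ambient temperature. Total fluorescence was computed as S + 2P (555/632 nm).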
Tau FP inhib – qHTS for Inhibitors of Tau Fibril Formation, Fluorescence Polarization. Microtubule-associated protein tau (Homo sapiens), P10636. K18 P301L tau heparin fibrillization, Alexa594 FP, 6 h. 0.39% of 280,000 active. Potency, µM (top dose mostly 57.7 µM), without a hit: at the highest dose activity, negative = inhibition, most hits filed as inhibitors. AID 1468, 2008; further: potency means the concentration at half of the fitted maximal effect; nearly all actives have a fitted effect of over 55% in size
Target sequence (P10636 561-689 P618L limits assumed): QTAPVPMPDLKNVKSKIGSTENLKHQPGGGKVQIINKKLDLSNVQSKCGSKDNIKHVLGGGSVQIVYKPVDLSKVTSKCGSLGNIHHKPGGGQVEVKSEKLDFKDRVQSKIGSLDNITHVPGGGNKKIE
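Human tau K18 […] P301L fragment, 15 uM unlabeled plus 0.24 uM Alexa 594-labeled tau (final), with compound and 20 uM heparin in 100 mM sodium acetate pH 7; 6 hr at 37 C, then Alexa 594 FP read.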
TRb SRC2 PPI – qHTS for Inhibitors of the Interaction of Thyroid Hormone Receptor and Steroid Receptor Coregulator 2; 0.065% of 280,000 active; AID 1469, 2008; Thyroid hormone receptor beta (Homo sapiens), P10828; Potency, µM (doses to about 106 µM), for inactives: at the highest dose activity change, negative = inhibition, hits mostly inhibitors; TRbeta-SRC2 peptide binding, fluorescence polarization; receptor liganded with 1 µM T3;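 further: potency means the concentration at half of the fitted maximal effect; plate controls were bound peptide for no effect and peptide without receptor for full effect; nearly all actives have a fitted effect of over 50% in size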
Target sequence (P10828 whole entry, looked up): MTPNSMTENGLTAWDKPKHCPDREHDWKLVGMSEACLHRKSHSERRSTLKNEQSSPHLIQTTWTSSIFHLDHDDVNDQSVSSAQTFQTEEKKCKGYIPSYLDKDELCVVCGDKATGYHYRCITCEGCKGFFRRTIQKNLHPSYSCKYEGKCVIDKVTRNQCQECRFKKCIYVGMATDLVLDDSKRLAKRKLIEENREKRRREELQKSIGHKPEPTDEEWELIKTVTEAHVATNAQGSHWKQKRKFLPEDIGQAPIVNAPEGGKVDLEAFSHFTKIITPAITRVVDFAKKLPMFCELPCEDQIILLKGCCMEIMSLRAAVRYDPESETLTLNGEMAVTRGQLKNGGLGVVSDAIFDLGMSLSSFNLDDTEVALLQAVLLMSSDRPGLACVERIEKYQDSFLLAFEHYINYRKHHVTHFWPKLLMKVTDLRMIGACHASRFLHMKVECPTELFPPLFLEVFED
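Fluorescence polarization of 20 nM Texas Red SRC2 peptide with 0.6 uM human TRb ligand-binding domain, in Tris buffer with 1uM T3 and 5% DMSO. Incubated 5 hr ambient; normalized to unbound and bound controls.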
PNC inhibitor – High Content Assay for Compounds that inhibit the Assembly of the Perinucleolar Compartment. PC3M PTB-GFP, PNC prevalence imaging, 16 h; stronger effect = lower value. activity change (PNC), negative = inhibition, % at 10 µM. AID 2417, 2010. 3.1% of 140,000 active;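 active means readout at or below -70, meaning at least 70% loss of cells showing the perinucleolar compartment, a nuclear body marking cancer cells; inconclusive means readout between -30 and a set limit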;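 further: plate controls were DMSO wells for no effect and camptothecin positive control wells for full effect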
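Compounds are pinned in duplicate onto adhered PC3M cells stably expressing GFP-tagged PTB and incubated 16 h at 37 C. Cells are then fixed, nuclei stained with Hoechst, and PNC-positive cells counted.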
Tau fibril ThT – qHTS for Inhibitors of Tau Fibril Formation, Thioflavin T Binding; AID 1460, 2008; recombinant tau K18 P301L, heparin-induced fibrillization, ThT fluorescence; 2.1% of 270,000 active; Potency, µM (series often up to 57.4 µM), for the others: at the top dose activity, negative = inhibition, hits mostly inhibitors; further: potency means the concentration at half of the fitted maximal effect; nearly all actives have a fitted effect of over 55% in size
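Recombinant human tau K18 fragment […] carrying P301L, 15 uM unlabeled plus 0.24 uM Alexa 594-labeled, was fibrillized with 20 uM heparin in 100 mM sodium acetate pH 7 for 6 hr at 37 C; 30 uM ThT fluorescence read after 1 hr.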
Tau fluor counter – Counterscreen qHTS for Inhibitors of Tau Fibril Formation, Fluorescence Polarization. tau K18 P301L (four-repeat tau fragment) Alexa594 fluorescence, heparin fibrillization. Potency, µM (doses to about 57.7 µM), for inactives: top-dose activity change, negative = decrease. 0.93% of 280,000 active; further: potency means the concentration at half of the fitted maximal effect; nearly all actives have a fitted effect of over 55% in size
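Human K18 P301L tau (15 uM unlabeled plus 0.24 uM Alexa 594-labeled, final) in 100 mM sodium acetate pH 7 was mixed with compound and 20 uM heparin and incubated 6 hr at 37 C.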
* hit, by the source's call; [ ] = remark or other dose. Sampled rows, rich in hits. Any-hit rate of the full collection: about 4.6%. Unless noted, the call rests on the fitted dose curve; in most records, active means well fitted curve in the direction sought with a large enough effect; inconclusive means small, poorly fitted or top-dose-only effect, or another doubt; inactive means no such curve, though single readings can be large; an effect the other way counts as inactive or inconclusive. Unless noted, on the % scale 0 is the no-effect control and ±100 the full control effect.

CCCOc1ccc(N2C(=O)CC(N(CCc3ccc(OC)c(OC)c3)C(=S)Nc3ccccc3)C2=O)cc1 (stereo not given) was read as TexasRed fluor 0.501µM*[quencher], Tau FP inhib 1.7%, TRb SRC2 PPI inconclusive, PNC inhibitor -1.9, Tau fibril ThT 3.0% and Tau fluor counter -2.5%.
`Cc1ccc(N2C(N)=C(C#N)C(c3cccs3)C3=C2CC(C)(C)CC3=O)cc1` (stereo not given) gave TexasRed fluor -0.1%, Tau FP inhib -18.3%, TRb SRC2 PPI 2.9%, PNC inhibitor 19.7, Tau fibril ThT 25.1µM* and Tau fluor counter -24.9%.
COc1ccc(NC(=O)c2ccccc2C(=O)N2CCCCC2)cc1 was read as TexasRed fluor 0.5%, Tau FP inhib 2.8%, TRb SRC2 PPI 1.4%, Tau fibril ThT 4.9% and Tau fluor counter 4.0%.
O=c1c2c(-c3ccc(Cl)cc3)csc2ncn1/N=C/c1cccc([N+](=O)[O-])c1O was read as TexasRed fluor -3.4%, Tau FP inhib 1.1%, TRb SRC2 PPI 7.8%, Tau fibril ThT 15.8µM* and Tau fluor counter -10.6%.
Screening Nc1n[nH]c(C2CC2)c1N=Nc1ccc(Cl)cc1 returned TexasRed fluor -4.8%, Tau FP inhib 12.8%, TRb SRC2 PPI -6.7%, Tau fibril ThT 10µM* and Tau fluor counter 15.8µM*[quencher].
Screening Cc1cccnc1Nc1nc(-c2ccc(O)c(O)c2)cs1 returned TexasRed fluor -9.4%, Tau FP inhib -1.8%, TRb SRC2 PPI 0.7%, PNC inhibitor -25.4, Tau fibril ThT 7.94µM* and Tau fluor counter 12.6µM*[quencher].
For COC(=O)c1c(-c2ccccc2)c[nH]c1C the results were TexasRed fluor -1.5%, Tau FP inhib 3.1%, TRb SRC2 PPI -6.9%, Tau fibril ThT -15.8% and Tau fluor counter -14.5%.
Screening COc1ccc(C(=O)C2CCCN(C(=O)CCc3scnc3C)C2)c(C)c1 (stereo not given) returned TexasRed fluor -4.9%, Tau FP inhib -49.4%, TRb SRC2 PPI inconclusive, Tau fibril ThT 28.2µM* and Tau fluor counter -30.2%.
CN(C)CCNC(=O)c1ccc(-n2c(-c3ccccc3)cc3c2CCCCC3)cc1 was read as TexasRed fluor 3.0%, Tau FP inhib 22.4µM*, TRb SRC2 PPI 2.9%, Tau fibril ThT 0.7% and Tau fluor counter inconclusive.
`C=CCOC(=O)C1=C(C)Nc2ncnn2C1c1cccs1` (stereo not given) gave TexasRed fluor -2.5%, Tau FP inhib -10.8%, TRb SRC2 PPI -4.1%, PNC inhibitor inconclusive, Tau fibril ThT -14.5% and Tau fluor counter -19.0%.
Screening CN(C)[C@@H]1C(=O)C(C(=O)NCN2CCCC2)=C(O)[C@@]2(O)C(=O)C3=C(O)c4c(O)cccc4[C@@](C)(O)C3CC12 (stereo not given in full) returned TexasRed fluor inconclusive, Tau FP inhib inconclusive, TRb SRC2 PPI -18.4%, PNC inhibitor -9.0, Tau fibril ThT 14.1µM* and Tau fluor counter inconclusive.
For CCCCNC(=O)CC1N=C2c3ccccc3N=C(SCC(=O)Nc3ccc(OC)cc3)N2C1=O (stereo not given) the results were TexasRed fluor 0.6%, Tau FP inhib 0.8%, TRb SRC2 PPI 1.5%, PNC inhibitor -9.3, Tau fibril ThT -2.3% and Tau fluor counter -10.2%.
For CN(c1ccc(OCC(=O)OCC(=O)Nc2ccccc2)cc1)S(=O)(=O)c1ccc(F)cc1 the results were TexasRed fluor 0.1%, Tau FP inhib inconclusive, TRb SRC2 PPI 1.2%, PNC inhibitor inconclusive, Tau fibril ThT -12.6% and Tau fluor counter inconclusive.
Screening CC(C)CN1CCC(C(=O)N2CCN(c3ccccc3F)CC2)CC1 returned TexasRed fluor -0.7%, Tau FP inhib 0.3%, TRb SRC2 PPI -2.5%, PNC inhibitor 31.9, Tau fibril ThT 0.0% and Tau fluor counter 2.2%.
O=C1C(c2c(O)[nH]c3ccccc23)=Nc2ccccc21 was read as TexasRed fluor -0.1%, Tau FP inhib -3.0%, TRb SRC2 PPI 1.6%, Tau fibril ThT inconclusive and Tau fluor counter inconclusive.
For O=C(Nc1cccc(Cl)c1)Nc1cc(S(=O)(=O)N2CCOCC2)ccc1N1CCCC1 the results were TexasRed fluor -3.1%, Tau FP inhib -1.9%, TRb SRC2 PPI -0.5%, PNC inhibitor 53.4, Tau fibril ThT -1.2% and Tau fluor counter 14.1µM*[quencher].
CC(C)Cc1csc(NC(=O)c2ccc(Cl)cc2)c1C(=O)O was read as TexasRed fluor 2.6%, Tau FP inhib 15.2%, TRb SRC2 PPI 4.6%, PNC inhibitor -9.2, Tau fibril ThT inconclusive and Tau fluor counter -16.6%.
COc1ccc(NC(=O)CCCn2c(=O)c3cccn3c3cccnc32)cc1Cl was read as TexasRed fluor -1.2%, Tau FP inhib -7.4%, TRb SRC2 PPI 2.0%, Tau fibril ThT -5.9% and Tau fluor counter -19.3%.
CC(=O)Nc1cccc(Oc2ncnc3scc(-c4ccc(C)cc4)c23)c1 was read as TexasRed fluor -0.6%, Tau FP inhib inconclusive, TRb SRC2 PPI 8.0%, PNC inhibitor -83.1*, Tau fibril ThT -11.1% and Tau fluor counter inconclusive.
`Cc1cc(NCc2ccco2)n2ncnc2n1` gave TexasRed fluor 0.4%, Tau FP inhib 12.9%, TRb SRC2 PPI -3.0%, PNC inhibitor -119.3*, Tau fibril ThT -6.9% and Tau fluor counter -1.0%.
For Cc1ccc(S(=O)(=O)CC(=O)N(C)C)cc1 the results were TexasRed fluor -3.5%, Tau FP inhib 6.2%, TRb SRC2 PPI 0.2%, PNC inhibitor -100.0*, Tau fibril ThT -1.7% and Tau fluor counter 1.9%.
COC(=O)c1c(-c2cccs2)csc1NC(=O)COc1ccccc1 was read as TexasRed fluor 6.3%, Tau FP inhib inconclusive, TRb SRC2 PPI 4.6%, Tau fibril ThT 20µM* and Tau fluor counter inconclusive.
For O=C(COCc1cc(-c2ccc(F)cc2)on1)Nc1cccc(Cl)c1Cl the results were TexasRed fluor 1.1%, Tau FP inhib -7.4%, TRb SRC2 PPI 1.3%, Tau fibril ThT -12.7% and Tau fluor counter -16.5%.
`COC(=O)CSc1ccsc1C(=O)O` gave TexasRed fluor -1.6%, Tau FP inhib 6.4%, TRb SRC2 PPI -1.9%, Tau fibril ThT -1.5% and Tau fluor counter 2.0%.
Screening O=C(OCn1ncc(Br)c(Br)c1=O)c1ccccc1Cl returned TexasRed fluor -2.2%, Tau FP inhib inconclusive, TRb SRC2 PPI -17.8%, PNC inhibitor -2.7, Tau fibril ThT 8.91µM* and Tau fluor counter -20.1%.
